Results from PubChem BioAssay.
Activity calls are given as the source filed them.

What was measured:
[1] = probe aShh binding to arrayed compounds – biochemical, biotinylated probe, 635/667 nm fluorescence, primary screen (AID 1114); conditions: small-molecule microarray, higher = more signal;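 note: probe is biotin-labelled aShh protein from a stem cell growth factor screen; measures binding of labelled protein to compounds printed on the slide; score merges feature fluorescence at 667 nm with signal-to-noise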
[2] = probe aNog binding to arrayed compounds – biochemical, biotinylated probe, 635/667 nm fluorescence, primary screen (AID 1115); conditions: small-molecule microarray, higher = more signal;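 note: probe is biotinylated aNog protein used at 0.15 µg/mL for 1 h at 4 C; z-score combines 667 nm fluorescence of each spot with its signal to noise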
[3] = target: Torsin-1A-interacting protein 1 (Homo sapiens) (UniProt Q5JTV8); experiment: compound microarray binding of lysate hLAP1 – cell lysate, small-molecule microarray, COS7 lysate, 635/667 nm fluorescence, primary screen (AID 1116); conditions: 635 nm fluorescence, higher = more signal
Albumin (Bos taurus) = Albumin (Bos taurus) (UniProt P02769); experiment: compounds binding labelled BSA control protein – biochemical, small-molecule microarray, Alexa647 label, 635/667 nm fluorescence, artefact control for SMM control protein annotation, profiling panel (AID 1118); conditions: BSA-A647 binding, fluorescence 635 nm, higher = more signal;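 note: score merges 667 nm emission intensity and signal-to-noise per printed compound spot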
[4] = probe aXIP binding to arrayed compounds – biochemical, NeuroSMM set, 635/667 nm fluorescence, primary screen (AID 1119); conditions: small-molecule microarray, higher = more signal, called active from +8 up or from −8 down;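 note: probe is the protein aXip251-270 applied at 1 µg/mL to compound-printed slides; binding of probe to printed compounds measured as 667 nm fluorescence plus signal to noise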
[5] = probe aNOTCH3 binding on compound microarray – biochemical, small-molecule microarray, 635/667 nm fluorescence, primary screen (AID 1120); conditions: higher = more signal;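 note: probe is a biotin-tagged antibody raised against NOTCH3 rather than NOTCH3 protein; score merges spot fluorescence near 667 nm with spot signal to noise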
[6] = probe aNOTCH2 binding on compound microarray – biochemical, small-molecule microarray, 635/667 nm fluorescence, primary screen (AID 1121); conditions: higher = more signal;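 note: score merges feature fluorescence read at 667 nm with its signal to noise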
[7] = target: Carbonic anhydrase 2 (Homo sapiens) (UniProt P00918); experiment: compounds binding carbonic anhydrase 2 – biochemical, small-molecule microarray, Alexa647-labelled CAII, profiling panel (AID 1122); conditions: CAII-A647 binding fluorescence, higher = more signal
[8] = COS7 lysate on small-molecule microarray, probe aHis, 635 nm (AID 1123); conditions: COS7 cell lysate, fluorescence, higher = more signal;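 note: z-score combines 667nm fluorescence intensity with signal-to-noise per printed compound spot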
[9] = probe aLAP1 signal on lysate-treated microarray – cell lysate, small-molecule microarray, COS7 lysate, primary screen (AID 1124); conditions: probe aLAP1, fluorescence, higher = more signal;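 note: lysate comes from COS7 cells expressing LAP1 and is applied at 0.3 µg/mL; score merges spot fluorescence near 667 nm with signal-to-noise over triplicate slides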
Sam68 (KHDRBS1) = experiment: compounds binding KHDRBS1 protein – biochemical, small-molecule microarray, 635 nm fluorescence, primary screen (AID 1125); conditions: higher = more signal;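 note: score merges 667 nm channel intensity with signal to noise over triplicate slides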
[10] = test system: Chordin-like protein 2 (CHRDL2); experiment: compounds binding chordin-like 2 – biochemical, small-molecule microarray, 635 nm fluorescence, primary screen (AID 1126); conditions: fluorescence 635 nm, higher = more signal;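 note: printed compound slides probed with Chrdl2 protein at 4 µg/mL for 1 h at 4 C; score merges 667 nm emission intensity with signal to noise over three replicate slides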
[11] = target: Concanavalin-A (Canavalia ensiformis) (UniProt P02866); experiment: compounds binding concanavalin A lectin – biochemical, small-molecule microarray, Alexa647 label, 635 nm, artefact control for SMM control protein annotation, primary screen (AID 1127); conditions: ConA-A647 binding fluorescence, higher = more signal;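 note: z combines 667 nm emission intensity with signal-to-noise across three replicate slides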
[12] = compounds binding Alexa647 anti-His antibody – biochemical, small-molecule microarray, 635 nm fluorescence, artefact control for SMM control protein annotation, primary screen (AID 1128); conditions: higher = more signal;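 note: score merges feature fluorescence with signal-to-noise for each printed compound spot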
[13] = test system: Human papillomavirus type 1a E7 protein (residues 1-88); experiment: HPV1a E7 small-molecule binders, primary screen, biochemical, small-molecule microarray, residues 1-88, 635 nm (AID 1129); conditions: small-molecule microarray binding, fluorescence 635 nm; higher = more signal
[14] = target: Focal adhesion kinase 1 (Homo sapiens) (UniProt Q05397); experiment: PTK2 protein binding on printed compound slides – biochemical, small-molecule microarray, 635/667 nm fluorescence, BSA, DTT, primary screen (AID 1130); conditions: 635 nm fluorescence, higher = more signal;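 note: composite of spot emission at 667 nm and signal to noise over triplicate slides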
[15] = test system: Fibrinogen (Alexa647-labelled); experiment: Alexa647-fibrinogen binding to printed small molecules – biochemical, small-molecule microarray, 635/667 nm fluorescence, artefact control for SMM control-protein annotation, profiling panel (AID 1131); conditions: fibrinogen-A647 binding fluorescence, higher = more signal;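 note: z-score merges 667 nm fluorescence with per-spot signal-to-noise over triplicate slides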
[16] = target: Follistatin (Homo sapiens) (UniProt P19883); experiment: FST protein binding to printed compounds – biochemical, small-molecule microarray, 635/667 nm fluorescence, primary screen (AID 1132); conditions: 635 nm fluorescence, higher = more signal
[17] = target: Fibroblast growth factor 2 (Homo sapiens) (UniProt P09038); experiment: basic fibroblast growth factor binding to printed compounds – biochemical, small-molecule microarray, 635/667 nm fluorescence, primary screen (AID 1133); conditions: FGF2, fluorescence 635/667, higher = more signal
[18] = JC-1 mitochondrial potential readout, lung cancer cells – cell-based, A549, JC-1 fluorescence, basal, 24 h, 100 nL, profiling panel (AID 1138); conditions: higher = more signal;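 note: A549 lung adenocarcinoma cells under basal conditions with no added stimulus; test concentration not given here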

Chain of Albumin (Bos taurus) (P02769 whole entry, looked up): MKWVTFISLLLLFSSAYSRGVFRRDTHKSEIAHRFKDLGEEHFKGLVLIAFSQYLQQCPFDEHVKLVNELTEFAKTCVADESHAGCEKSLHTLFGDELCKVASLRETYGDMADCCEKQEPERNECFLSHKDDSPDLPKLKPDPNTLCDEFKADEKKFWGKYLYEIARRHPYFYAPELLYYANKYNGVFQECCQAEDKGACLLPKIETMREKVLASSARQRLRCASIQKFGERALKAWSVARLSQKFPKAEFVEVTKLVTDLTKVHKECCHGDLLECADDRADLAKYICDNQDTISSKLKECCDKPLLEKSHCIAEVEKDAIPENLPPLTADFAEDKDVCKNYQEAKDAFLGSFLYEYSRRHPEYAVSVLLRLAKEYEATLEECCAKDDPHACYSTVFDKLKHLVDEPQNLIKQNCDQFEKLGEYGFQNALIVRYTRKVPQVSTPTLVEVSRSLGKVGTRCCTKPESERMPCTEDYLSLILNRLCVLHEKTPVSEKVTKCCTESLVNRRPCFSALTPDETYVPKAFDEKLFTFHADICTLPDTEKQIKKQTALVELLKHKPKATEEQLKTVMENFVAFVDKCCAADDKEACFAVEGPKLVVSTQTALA
Chain of Fibroblast growth factor 2 (Homo sapiens) (P09038 whole entry, looked up): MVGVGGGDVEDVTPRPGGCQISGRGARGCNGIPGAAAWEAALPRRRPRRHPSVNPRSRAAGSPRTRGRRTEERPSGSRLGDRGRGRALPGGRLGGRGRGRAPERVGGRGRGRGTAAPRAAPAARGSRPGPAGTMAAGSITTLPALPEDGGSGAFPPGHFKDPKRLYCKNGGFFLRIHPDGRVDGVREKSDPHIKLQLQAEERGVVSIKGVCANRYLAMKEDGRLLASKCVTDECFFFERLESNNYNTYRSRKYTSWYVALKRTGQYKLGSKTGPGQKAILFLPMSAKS
Chain of Concanavalin-A (Canavalia ensiformis) (P02866 whole entry, looked up): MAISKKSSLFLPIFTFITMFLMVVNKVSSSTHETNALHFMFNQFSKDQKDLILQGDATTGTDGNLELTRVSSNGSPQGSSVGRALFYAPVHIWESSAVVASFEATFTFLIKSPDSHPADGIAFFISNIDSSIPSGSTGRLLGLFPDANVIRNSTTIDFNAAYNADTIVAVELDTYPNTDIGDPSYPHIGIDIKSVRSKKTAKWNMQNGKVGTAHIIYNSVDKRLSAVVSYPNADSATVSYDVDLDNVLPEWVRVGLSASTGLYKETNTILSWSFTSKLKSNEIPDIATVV
Chain of Focal adhesion kinase 1 (Homo sapiens) (Q05397 whole entry, looked up): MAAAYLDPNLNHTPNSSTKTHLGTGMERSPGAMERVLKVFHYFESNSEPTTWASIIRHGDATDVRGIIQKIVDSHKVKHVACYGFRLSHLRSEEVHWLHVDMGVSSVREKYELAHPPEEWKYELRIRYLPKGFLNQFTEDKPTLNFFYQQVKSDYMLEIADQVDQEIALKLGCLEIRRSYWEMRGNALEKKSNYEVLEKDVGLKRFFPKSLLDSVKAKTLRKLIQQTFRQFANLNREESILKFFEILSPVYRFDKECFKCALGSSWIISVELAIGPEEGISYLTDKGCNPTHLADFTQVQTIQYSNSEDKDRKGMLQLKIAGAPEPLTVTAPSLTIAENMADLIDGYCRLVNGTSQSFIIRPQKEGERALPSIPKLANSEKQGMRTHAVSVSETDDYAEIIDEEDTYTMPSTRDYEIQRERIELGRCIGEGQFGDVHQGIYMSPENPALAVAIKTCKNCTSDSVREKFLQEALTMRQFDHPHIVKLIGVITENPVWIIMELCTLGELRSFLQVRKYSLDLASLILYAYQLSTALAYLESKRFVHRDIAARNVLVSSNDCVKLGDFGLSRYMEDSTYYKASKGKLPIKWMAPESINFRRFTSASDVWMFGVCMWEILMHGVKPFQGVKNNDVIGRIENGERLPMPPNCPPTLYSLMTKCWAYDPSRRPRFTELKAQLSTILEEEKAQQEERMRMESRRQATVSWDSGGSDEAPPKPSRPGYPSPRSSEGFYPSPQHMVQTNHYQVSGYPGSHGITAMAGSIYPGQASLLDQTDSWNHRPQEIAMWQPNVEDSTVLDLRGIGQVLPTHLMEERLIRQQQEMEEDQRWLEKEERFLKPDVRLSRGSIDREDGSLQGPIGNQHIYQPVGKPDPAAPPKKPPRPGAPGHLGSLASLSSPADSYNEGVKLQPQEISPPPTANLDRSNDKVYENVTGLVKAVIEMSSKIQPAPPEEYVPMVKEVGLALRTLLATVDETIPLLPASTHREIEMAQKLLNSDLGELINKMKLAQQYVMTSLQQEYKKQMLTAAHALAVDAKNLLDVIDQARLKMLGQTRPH
Chain of Torsin-1A-interacting protein 1 (Homo sapiens) (Q5JTV8 whole entry, looked up): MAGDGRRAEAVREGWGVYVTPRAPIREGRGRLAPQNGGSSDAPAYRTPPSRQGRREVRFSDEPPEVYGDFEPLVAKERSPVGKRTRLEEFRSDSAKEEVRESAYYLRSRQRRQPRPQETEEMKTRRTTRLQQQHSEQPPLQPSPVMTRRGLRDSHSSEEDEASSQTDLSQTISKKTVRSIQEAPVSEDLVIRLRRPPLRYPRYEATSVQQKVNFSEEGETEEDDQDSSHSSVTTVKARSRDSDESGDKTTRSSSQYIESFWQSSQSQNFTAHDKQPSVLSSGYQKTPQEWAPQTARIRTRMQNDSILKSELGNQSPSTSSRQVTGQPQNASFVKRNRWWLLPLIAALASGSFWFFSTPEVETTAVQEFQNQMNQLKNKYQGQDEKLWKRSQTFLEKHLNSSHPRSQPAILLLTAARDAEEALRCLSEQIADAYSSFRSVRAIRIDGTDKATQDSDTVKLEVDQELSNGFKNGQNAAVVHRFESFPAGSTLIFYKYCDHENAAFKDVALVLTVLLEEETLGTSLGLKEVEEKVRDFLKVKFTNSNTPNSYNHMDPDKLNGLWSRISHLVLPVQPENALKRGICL
Chain of Follistatin (Homo sapiens) (P19883 whole entry, looked up): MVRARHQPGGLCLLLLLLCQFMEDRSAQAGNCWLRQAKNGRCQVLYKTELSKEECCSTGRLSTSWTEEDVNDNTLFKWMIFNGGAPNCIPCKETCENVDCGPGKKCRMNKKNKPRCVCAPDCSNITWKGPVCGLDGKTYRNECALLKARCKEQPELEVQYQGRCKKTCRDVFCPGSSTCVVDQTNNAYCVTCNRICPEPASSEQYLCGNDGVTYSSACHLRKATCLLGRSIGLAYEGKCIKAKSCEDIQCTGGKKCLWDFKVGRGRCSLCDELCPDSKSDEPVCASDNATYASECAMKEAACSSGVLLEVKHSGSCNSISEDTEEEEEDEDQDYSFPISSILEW

SMILES | composite z-score [1] | composite z-score [2] | composite z-score [3] | composite z-score (Albumin (Bos taurus)) | composite Z-score [4] | composite z-score [5] | composite z-score [6] | composite z-score [7] | composite z-score [8] | composite z-score [9] | composite z-score (Sam68 (KHDRBS1)) | composite z-score [10] | composite z-score [11] | composite z-score [12] | composite z-score [13] | composite z-score [14] | composite z-score [15] | composite z-score [16] | composite z-score [17] | z-score [18]
O=C1O[C@@H](c2ccccc2)[C@@H](c2ccccc2)N2[C@@H](c3ccc(OCCO)cc3)[C@]3(C(=O)Nc4ccc(C#CC5(O)CCCCCC5)cc43)[C@@H](C(=O)NC[C@H](O)c3ccccc3)[C@H]12 | 0.172 | 1.21 | 1.94 | 0.879 | -0.363 (inactive) | 0.158 | 0.0278 | 0.695 | 1.56 | 2.16 | 1.32 | 0.127 | 1.17 | 2.14 | 1.08 | 0.745 | 0.407 | 1.23 | 0.505 | -0.482
CC(C)NC(=O)[C@@H]1c2ccccc2C(=O)N(Cc2cc(F)cc(C(F)(F)F)c2)[C@H]1c1ccc(CO)cc1 | -0.321 | 0.27 | 0.0026 | -0.448 | 0.115 (inactive) | -0.402 | -0.111 | 0.741 | 1.34 | -0.126 | -0.096 | -0.556 | -0.94 | -0.905 | -0.194 | 0.434 | -1.41 | -1.12 | -0.612 | 2.84
COc1c(C)cc(-c2cc3c(c(CCc4ccccc4)n2)[Si](C(C)C)(C(C)C)OC3)cc1C | -0.131 | 0.162 | 0.0693 | -0.296 | 0.0537 (inactive) | 0.0179 | 0.0049 | 0.2 | 0.614 | 0.427 | 1.07 | 0.0922 | -0.17 | -0.611 | 0.654 | 0.158 | -0.074 | 0.483 | 0.0057 | 2.24
O=C(NCC(F)(F)F)[C@@H]1c2ccccc2C(=O)N(C2Cc3ccccc3C2)[C@H]1c1ccc(CO)cc1 | 0.267 | 0.109 | 0.179 | 0.0975 | -1.34 (inactive) | -0.0362 | -0.0907 | 0.414 | -0.0023 | 0.386 | -0.945 | -1.3 | -1 | -1.02 | -0.801 | -0.26 | -1.58 | -0.871 | -0.485 | 2.62
CC1CC/C=C\[C@H]2OC34C=CCN(C(C)C)C(=O)[C@H]3N(C(CO)C(C)C)C(=O)[C@@H]4C2C(=O)O1 (stereo not given in full) | -0.0626 | -0.178 | 0.193 | -0.314 | -0.481 (inactive) | -0.15 | -0.125 | 0.831 | 0.669 | -0.0978 | -1.57 | -1.36 | -2.39 | -1.64 | -2 | 1 | -1.9 | -0.459 | -0.294 | 1.01
O=c1n(-c2ccccc2)c(=O)n2n1CC(COc1ccccc1)=C1[C@@H](CCc3ccccc3)OB(O)C[C@@H]12 | 0.277 | -0.118 | 0.684 | 0.488 | 0.237 (inactive) | 0.0596 | -0.063 | 0.0107 | 0.516 | 0.362 | 1.3 | 0.0848 | 0.515 | 1.01 | 1.04 | 0.12 | 0.501 | 0.763 | 0.853 | 1.25
Cc1ccc(S[C@]2(C(=O)NCCN3CCOCC3)CC(=O)N(Cc3cc(C(F)(F)F)cc(C(F)(F)F)c3)[C@@H]2c2ccc(CO)cc2)cc1 | -0.153 | 0.455 | -0.998 | 0.0152 | -0.654 (inactive) | -0.304 | -0.0846 | 0.78 | 0.244 | 0.248 | -0.142 | -1.01 | -0.664 | -1.03 | 0.624 | 0.151 | -0.899 | -1.09 | -1.21 | 1.59
C=CC[C@]1(C(=O)N2CCCCC2)COC(c2ccc(OCCCO)cc2)=N1 | -0.138 | 0.179 | 1.01 | 0.837 | -0.216 (inactive) | -0.152 | -0.173 | 0.818 | 2.22 | 0.523 | -0.48 | -0.802 | -1.46 | -1.2 | 0.633 | -0.0161 | -0.236 | -0.465 | -0.453 | 2.27
C=CCC(OC(C)=O)[C@@H]1[C@@H](N(Cc2cccc3ccccc23)C(=O)c2cccc3ccccc23)c2cc(OCCCO)ccc2N1C(=O)Cc1ccc(OC)cc1 (stereo not given in full) | 0.0284 | 0.466 | 0.703 | 0.107 | 0.464 (inactive) | 0.128 | -0.0797 | 0.447 | 1.04 | 0.484 | 0.457 | 0.0561 | -0.653 | 0.856 | 0.0512 | -0.0125 | 0.263 | 0.921 | 0.103 | 0.924
O=C1O[C@H](c2ccccc2)[C@H](c2ccccc2)N2[C@H]1[C@@H](C(=O)Nc1nc3ccccc3s1)[C@]1(C(=O)Nc3ccc(C#CCCO)cc31)[C@H]2c1ccccc1OCCO | 0.355 | 1.3 | 1.26 | 0.596 | 0.231 (inactive) | 0.0695 | -0.0155 | 0.671 | 2.43 | 0.849 | 1.31 | -0.0204 | 1.18 | 1.42 | 1.2 | 0.705 | 0.89 | 1.09 | 0.479 | -1.93
CC(C)[C@@H](C(=O)O)n1cc(-c2ccccn2)nn1 | 0.0039 | -0.195 | 0.539 | 0.69 | 0.516 (inactive) | -0.146 | 0.0571 | 0.525 | 0.708 | 0.242 | 0.522 | -0.119 | 0.556 | 2.19 | 1.08 | 0.113 | 0.811 | -0.0164 | 0.712 | 1.88
COC(=O)C1=CC(CCCO)=CC(C2CC2)N(Cc2cc3c(cc2Br)OCO3)C=C1C(=O)OC (stereo not given) | 0.0141 | 0.842 | 3.07 | 1.01 | 0.305 (inactive) | 0.102 | 0.0247 | 0.92 | 2.44 | 1.65 | 1.3 | -0.547 | 1.07 | 2.68 | 0.86 | 0.149 | 0.931 | -0.107 | -0.3 | 1.27
CC(C)C[C@@H]1NC(=O)[C@@H]2C[C@H](C(=O)NCCCCCNC(=O)CS)[C@H](c3cccc(OCCO)c3)N2C1=O | 0.242 | 0.418 | 1.25 | -1.16 | 0.262 (inactive) | 0.0469 | -0.0624 | 0.588 | 1.47 | -0.383 | 1.31 | 0.767 | 1.18 | 2.82 | 1.18 | 1.35 | 0.837 | 1.38 | 1.3 | -0.018
C=C1C=C(Br)C2(OCCCO2)[C@H]2OC12 (stereo not given in full) | 0.0684 | -0.491 | -0.0068 | -0.888 | 2.51 (inactive) | 0.0642 | -0.148 | -0.128 | -0.529 | -0.0289 | -0.404 | 0.646 | -0.71 | -1.16 | -0.315 | 0.0354 | -1.01 | 0.442 | 0.245 | 0.939
CCCC[C@@H](O)C1=C(C)C[C@H]2C(=O)N(C)C(=O)[C@H]2[C@H]1CO | 0.0141 | 0.185 | 0.0605 | 0.799 | 0.475 (inactive) | -0.132 | -0.112 | 0.804 | 0.48 | -0.198 | 0.705 | -0.0576 | 0.0354 | 0.33 | -0.196 | 0.116 | 0.173 | 0.186 | 0.41 | 1.52
CCOC(=O)C[C@H]1[C@H](OC(=O)c2ccc(C(=O)c3ccccc3)cc2)[C@@H](NC(=O)Cc2ccc(OC)cc2)c2cc(OCCCO)ccc2N1C(=O)Cc1ccc(OC)cc1 | -0.156 | 1.1 | 0.743 | 0.602 | -0.333 (inactive) | 0.0397 | -0.0505 | 0.0899 | 0.954 | 0.397 | 1.05 | -0.49 | 1.01 | 0.0446 | 1.07 | 0.551 | 0.729 | 0.295 | -0.078 | 2.88
